Screening results (PubChem)
FXIIa single = inhibitors of human coagulation factor XIIa; P00748; purified human FXIIa, AMC substrate fluorescence, 2 h; inhibition, % at 10 µM; actives 0.2% (n = 33,000); AID 701; in the data active = inhibition above about 30%;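 note: 0% = enzyme with vehicle only and 100% = no enzyme blank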
FXIa inh = inhibitors of human coagulation factor XIa; P03951; purified human FXIa, fluorogenic AMC substrate cleavage; inhibition, % at 10 µM; actives 0.3% (n = 33,000);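 active = inhibition above 40% in the primary screen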;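 note: 0% = enzyme without compound and 100% = blank wells lacking enzyme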
* hit, by the source's call. The entries come from a sample that favours hits as a whole.

c1ccc2cc3cc4ccccc4cc3cc2c1 was read as FXIIa single -0.7 and FXIa inh 5.1.
`CNCCCc1ccccc1` gave FXIIa single 3.1 and FXIa inh 40.6*.
`COc1ccc(CCC(C)NCCc2ccccc2)cc1` (stereo unspecified) gave FXIIa single 10.3 and FXIa inh -8.6.
